The values below come from PubChem BioAssay (NCATS).

Several values for one entry are separate records, joined by “and”; a condition that tells them apart may be missing. Identical values can stand only once. Inconclusive results are not listed. A call without a number means that no potency is given here. Where a structure was tested more than once in an assay, its records may differ in their call. Values without a mark were called inactive. Activity calls are given as the source filed them. Calls come from the whole dose curve; as a rule, active = well fitted curve in the direction sought with a large enough effect; inconclusive = small, poorly fitted or top-dose-only effect, or another doubt; inactive = no such curve, though single readings can be large; an effect the other way counts as inactive or inconclusive.

The first assay relates to Tov-21-G. Briefly: Primary qHTS to identify gynecologic anti-cancer compounds using libraries of approved drugs and bioactive compounds (AID 1345084). Note: nearly all actives have a fitted effect of over 55% in size. Particulars: Gynecologic cancer cell panel viability, ATPlite luminescence, 48 h; series mostly up to 57.5 µM. In outline:
(§1)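 Cell viability after 48 h drug treatment, ATPlite luminescence readout; five doses.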
A general note: qHTS replaces the single test concentration by a dilution series.
Consider `CC(=O)NC1CCSC1=O` (stereo not given), for which the Potency result is “inactive”.

`CCCCCCC(=O)CCCCCC/C=C/C[C@@H](O)[C@H](O)[C@@](N)(CO)C(=O)O`: the Potency result is “inactive”.

Consider `CC(C)c1cccc(C(C)C)c1O`, for which the Potency entry was “inactive”.

For `COP(=S)(OC)Oc1cc(Cl)c(Cl)cc1Cl`, the Potency entry was “inactive”.

As for `O=c1[nH]oc2c1CCNC2`, the Potency result was “inactive”.

Consider `NCCc1ccc(O)cc1`, for which the Potency entry was “inactive”.

`O=C1c2ccccc2C(=O)C1C(=O)C(c1ccccc1)c1ccccc1`: the Potency result is “inactive”.

Consider `NC1=NC(=O)C(c2ccccc2)O1` (stereo not given), for which the Potency entry was “inactive”.

On to `C[C@@H](N)[C@@H](O)c1ccccc1`, for which the Potency entry was “inactive”.

With `c1ccc2c(c1)sc1ccccc12`, the Potency entry is “inactive”.

Turning to `CN1CC[C@]23c4c5ccc(O)c4O[C@H]2[C@@H](O)CC[C@H]3[C@H]1C5`, the Potency result was “inactive”.

Regarding `c1ccc(CN2CCNCC2)cc1`, the Potency entry is “inactive”.

On to `CCC(C)(C)c1ccc(O)cc1`, for which the Potency result is “inactive”.

On to `CNC(C)(C)Cc1ccccc1`, for which the Potency result is “inactive”.

A further assay relates to Tov112D. Described as above. As to conditions: Gynecologic cancer cell panel viability, ATPlite luminescence, 48 h; series mostly up to 57.5 µM. A digest of the protocol:
as §1
(In general: In ATP-based viability assays light output follows the ATP content of the culture.)
Take `COc1cccc([C@@]2(O)CCCC[C@@H]2CN(C)C)c1`: the Potency entry was “inactive”.

Take `C#C[C@]1(O)CC[C@H]2[C@@H]3CCC4=CC(=O)CC[C@]4(C)[C@H]3CC[C@@]21C`: the Potency result is “inactive”.

For `COP(=S)(OC)Oc1ccc(S(=O)(=O)N(C)C)cc1`, the Potency entry was “inactive”.

On to `C[N+]1(CCF)[C@@H]2CC[C@H]1CC(OC(=O)C(O)(c1ccccc1)c1ccccc1)C2` (stereo not given in full), for which the Potency result is “inactive”.

`Nc1ccccc1`: the Potency entry was “inactive”.

With `CN1C(=O)NC(=O)C(C)(C2=CCCCC2)C1=O` (stereo not given), the Potency result was “inactive”.

With `CCC1(CC)C(=O)C=CNC1=O`, the Potency result was “inactive”.

With `O=c1oc2ccccc2c(O)c1Cc1c(O)c2ccccc2oc1=O`, the Potency result was “inactive”.

Regarding `COC(=O)[C@@H](N)CCCN/C(N)=N/[N+](=O)[O-]`, the Potency result is “inactive”.

Turning to `Cc1ncsc1CCCl`, the Potency entry is “inactive”.

In the case of `COC(=O)C(Cl)C(=O)OC`, the Potency result was “inactive”.

As for `CN(C)CCc1c[nH]c2cccc(OP(=O)(O)O)c12`, the Potency entry is “inactive”.

Turning to `O=[N+]([O-])O[C@H]1CO[C@H]2[C@@H]1OC[C@H]2O[N+](=O)[O-]`, the Potency entry is “inactive”.

Take `CC(C)NC(C)C`: the Potency entry was “inactive”.

`O=C1OC(c2ccc(O)c(S(=O)(=O)O)c2)(c2ccc(O)c(S(=O)(=O)O)c2)c2c(Br)c(Br)c(Br)c(Br)c21`: the Potency result is “inactive”.

For the molecule `CCC1(c2ccccc2)C(=O)N(COC)C(=O)N(COC)C1=O`, the Potency entry was “inactive”.

As for `CCOC(=O)CC(SP(=S)(OC)OC)C(=O)OCC` (stereo not given), the Potency entry was “inactive”.

In the case of `CC(=O)OCC1=C(C(=O)O)N2C(=O)[C@@H](N)[C@H]2SC1`, the Potency entry is “inactive”.

In the case of `CC1(C)C(C=C(Cl)Cl)C1C(=O)OC(C#N)c1cccc(Oc2ccccc2)c1` (stereo not given), the Potency entry is “inactive”.

With `O=C(N/N=C/c1ccc([N+](=O)[O-])o1)c1cc([N+](=O)[O-])cc([N+](=O)[O-])c1O`, the Potency entry was “inactive”.

As to `CC(=O)NC1CCSC1=O` (stereo not given), the Potency entry is “inactive”.

`CCCCCCC(=O)CCCCCC/C=C/C[C@@H](O)[C@H](O)[C@@](N)(CO)C(=O)O`: the Potency result is “inactive”.

Turning to `CC(C)c1cccc(C(C)C)c1O`, the Potency result was “inactive”.

As for `COP(=S)(OC)Oc1cc(Cl)c(Cl)cc1Cl`, the Potency entry is “inactive”.

With `O=c1[nH]oc2c1CCNC2`, the Potency result is “inactive”.

Regarding `NCCc1ccc(O)cc1`, the Potency result is “inactive”.

`O=C1c2ccccc2C(=O)C1C(=O)C(c1ccccc1)c1ccccc1`: the Potency result was “inactive”.

As for `NC1=NC(=O)C(c2ccccc2)O1` (stereo not given), the Potency result is “inactive”.

As to `C[C@@H](N)[C@@H](O)c1ccccc1`, the Potency result is “inactive”.

`c1ccc2c(c1)sc1ccccc12`: the Potency result is “inactive”.

In the case of `CN1CC[C@]23c4c5ccc(O)c4O[C@H]2[C@@H](O)CC[C@H]3[C@H]1C5`, the Potency result is “inactive”.

For `c1ccc(CN2CCNCC2)cc1`, the Potency entry was “inactive”.

As to `CCC(C)(C)c1ccc(O)cc1`, the Potency result was “inactive”.

Take `CNC(C)(C)Cc1ccccc1`: the Potency result was “inactive”.

Tested on in another assay: not listed separately
Briefly: Drug repurposing screens with cells derived from glioblastoma tumor samples (AID 1345199). Note: nearly all actives have a fitted effect of over 40% in size. As to conditions: GBM patient neurospheres viability, ATP luminescence, 48 h; at 21.2 µM (top of the series); tumour line B. A digest of the protocol:
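Four patient lines of CD133+ GBM neurospheres were screened at several concentrations; hits were retested in those lines plus three slower-growing GBM lines, using 48-hour treatment and ATP-based viability.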
Regarding `O=c1oc2ccccc2c(O)c1Cc1c(O)c2ccccc2oc1=O`, the activity, negative = cell killing was -21.7%.

As to `CC(=O)OCC1=C(C(=O)O)N2C(=O)[C@@H](N)[C@H]2SC1`, the activity, negative = cell killing was -6.05%.

For the molecule `CC(=O)NC1CCSC1=O` (stereo not given), the activity, negative = cell killing was -5.98%.

With `C[C@@H](N)[C@@H](O)c1ccccc1`, the activity, negative = cell killing was -14.5%.

In the case of `CNC(C)(C)Cc1ccccc1`, the activity, negative = cell killing was -7.53%.

Staying with this assay, now noted: GBM patient neurospheres viability, ATP luminescence, 48 h; at 21.2 µM (top of the series); tumour line D.
Consider `O=c1oc2ccccc2c(O)c1Cc1c(O)c2ccccc2oc1=O`, for which the activity, negative = cell killing was -20.9%.

For `CC(=O)OCC1=C(C(=O)O)N2C(=O)[C@@H](N)[C@H]2SC1`, the activity, negative = cell killing is -13.7%.

Turning to `CC(=O)NC1CCSC1=O` (stereo not given), the activity, negative = cell killing is 7.84%.

As to `C[C@@H](N)[C@@H](O)c1ccccc1`, the activity, negative = cell killing is 16.2%.

For `CNC(C)(C)Cc1ccccc1`, the activity, negative = cell killing was -8.31%.

Staying with this assay, now noted: GBM patient neurospheres viability, ATP luminescence, 48 h; at 21.3 µM (top of the series); tumour line A.
For the molecule `O=c1oc2ccccc2c(O)c1Cc1c(O)c2ccccc2oc1=O`, the activity, negative = cell killing is -20.4%.

For the molecule `CC(=O)OCC1=C(C(=O)O)N2C(=O)[C@@H](N)[C@H]2SC1`, the activity, negative = cell killing is -21.2%.

For `CC(=O)NC1CCSC1=O` (stereo not given), the activity, negative = cell killing is -12.3%.

Turning to `C[C@@H](N)[C@@H](O)c1ccccc1`, the activity, negative = cell killing is -20.6%.

Consider `CNC(C)(C)Cc1ccccc1`, for which the activity, negative = cell killing is -29.6%.

Still in this assay, the particulars now being: GBM patient neurospheres viability, ATP luminescence, 48 h; at 45.9 µM (top of the series); tumour line B.
For the molecule `COc1cccc([C@@]2(O)CCCC[C@@H]2CN(C)C)c1`, the activity, negative = cell killing is -5.81%.

With `C#C[C@]1(O)CC[C@H]2[C@@H]3CCC4=CC(=O)CC[C@]4(C)[C@H]3CC[C@@]21C`, the activity, negative = cell killing is -23.4% and -19.6%.

In the case of `COP(=S)(OC)Oc1ccc(S(=O)(=O)N(C)C)cc1`, the activity, negative = cell killing is -4.11%.

As for `C[N+]1(CCF)[C@@H]2CC[C@H]1CC(OC(=O)C(O)(c1ccccc1)c1ccccc1)C2` (stereo not given in full), the activity, negative = cell killing is -12.6%.

Regarding `Nc1ccccc1`, the activity, negative = cell killing was -4.34%.

For `CN1C(=O)NC(=O)C(C)(C2=CCCCC2)C1=O` (stereo not given), the activity, negative = cell killing was 16.4% and -21.6%.

For the molecule `CCC1(CC)C(=O)C=CNC1=O`, the activity, negative = cell killing is -5.96%.

On to `COC(=O)[C@@H](N)CCCN/C(N)=N/[N+](=O)[O-]`, for which the activity, negative = cell killing was 0.524%.

Consider `Cc1ncsc1CCCl`, for which the activity, negative = cell killing is -10.2%.

`COC(=O)C(Cl)C(=O)OC`: the activity, negative = cell killing was -9.36%.

In the case of `O=[N+]([O-])O[C@H]1CO[C@H]2[C@@H]1OC[C@H]2O[N+](=O)[O-]`, the activity, negative = cell killing was -6.92%.

For the molecule `CC(C)NC(C)C`, the activity, negative = cell killing is 6.4%.

Turning to `O=C1OC(c2ccc(O)c(S(=O)(=O)O)c2)(c2ccc(O)c(S(=O)(=O)O)c2)c2c(Br)c(Br)c(Br)c(Br)c21`, the activity, negative = cell killing is -1.68%.

As for `CCC1(c2ccccc2)C(=O)N(COC)C(=O)N(COC)C1=O`, the activity, negative = cell killing is -7.62%.

Take `CCOC(=O)CC(SP(=S)(OC)OC)C(=O)OCC` (stereo not given): the activity, negative = cell killing is -14.8%.

Take `CC1(C)C(C=C(Cl)Cl)C1C(=O)OC(C#N)c1cccc(Oc2ccccc2)c1` (stereo not given): the activity, negative = cell killing was -16.8%.

With `O=C(N/N=C/c1ccc([N+](=O)[O-])o1)c1cc([N+](=O)[O-])cc([N+](=O)[O-])c1O`, the activity, negative = cell killing is -13.9%.

With `CC(=O)NC1CCSC1=O` (stereo not given), the activity, negative = cell killing is -16.4%.

In the case of `CCCCCCC(=O)CCCCCC/C=C/C[C@@H](O)[C@H](O)[C@@](N)(CO)C(=O)O`, the activity, negative = cell killing is -13.1% and -22.4%.

As for `CC(C)c1cccc(C(C)C)c1O`, the activity, negative = cell killing was 6.49%.

As to `COP(=S)(OC)Oc1cc(Cl)c(Cl)cc1Cl`, the activity, negative = cell killing was 10.9% and 7.75%.

Turning to `O=c1[nH]oc2c1CCNC2`, the activity, negative = cell killing is -19.5%.

As for `NCCc1ccc(O)cc1`, the activity, negative = cell killing was -7.62%.

Regarding `O=C1c2ccccc2C(=O)C1C(=O)C(c1ccccc1)c1ccccc1`, the activity, negative = cell killing is -21.4%.

`NC1=NC(=O)C(c2ccccc2)O1` (stereo not given): the activity, negative = cell killing was -0.343%.

For the molecule `c1ccc2c(c1)sc1ccccc12`, the activity, negative = cell killing is -12.7%.

`CCC(C)(C)c1ccc(O)cc1`: the activity, negative = cell killing is -7.41%.
